Assay results as given in PubChem BioAssay (EPA / NIEHS).
The source made the active and inactive calls. How the source made its calls: active means hit-call score of the fitted dose curve at least 0.9, where 1 is the maximum; inactive means score below 0.9.

Each compound was assayed on Tissue plasminogen activator (tPA), PLAT (gene 5327) (assay: BSK_BE3C_tPA: BioMAP Diversity Plus: BE3C Assay for Tissue plasminogen activator (tPA) Biomarker Activity (AID 2283041)). Conditions: primary human bronchial epithelial cells; actives raise or lower the signal.
Experimental: BSK_BE3C is a cell-based, multiplexed-readout assay that uses bronchial epithelial cell, a human lung primary cell, with measurements taken at 24 hours after chemical dosing in a 96-well plate.BSK_BE3C_tPA is an assay component measured in the BSK_BE3C assay. It measures tPA antibody related to regulation of gene expression using ELISA technology.Data from the assay component BSK_BE3C_tPA was analyzed into 1 assay endpoint. This assay endpoint, BSK_BE3C_tPA, was analyzed with bidirectional fitting relative to DMSO as the negative control and baseline of activity. Using a type of binding reporter, gain or loss-of-signal activity can be used to understand changes in the signaling as they relate to the gene PLAT. Furthermore, this assay endpoint can be referred to as a primary readout, because this assay has produced multiple assay endpoints where this one serves a signaling function. To generalize the intended target to other relatable targets, this assay endpoint is annotated to the protease intended target family, where the subfamily is serine protease.
The levels of cell surface (or secreted, indicated by the prefix "s") biomarker endpoints were measured by ELISA. Overt cytotoxicity to cells in confluent adherent cultures (all systems other than the BT system) was assessed by measuring total protein levels using sulforhodamine B (SRB) staining in parallel cultures at the time of biomarker measurements, indicated as SRB endpoints. For proliferation assays for adherent cell types, individual cell types are cultured at sub-confluence and relative cell numbers quantified by SRB staining at time points optimized for each system (48 h: 3C and CASM3C systems; 72 h: BT and HDF3CGF systems; 96 h: SAg system). SRB was performed by staining cells with 0.1% SRB after fixation with 10% TCA and reading wells at 560 nm.Viability and proliferation of PBMC (T cells) was quantified by Alamar Blue reduction for the SAg and BT systems. For PBMC viability (referred to as PBMC Cytotoxicity within the assay endpoint names), cells were plated (75,000/well in a 96-well plate) and then chemical samples added for 1 h before addition of activators, SEB and TSST-1 (20 ng/mL final concentration each). Cells were incubated for 90 h. Then, Alamar Blue (20 uL/well) (Invitrogen, Cat DAL1100) was added for 6 h, and the plates were read with a fluorescence microplate reader at 546/580 nm (excitation/emission). For PBMC proliferation, cells were plated and activated as above but incubated for only 16 h prior to addition of Alamar Blue. Plates were read after 6 h.
For `OC[C@H]1O[C@@](CO)(O[C@H]2O[C@H](CO)[C@@H](O)[C@H](O)[C@H]2O)[C@@H](O)[C@@H]1O`, the outcome was “inactive”.
In the case of `CCCCCCCC1CCC(=O)O1` (stereo not given), the outcome is reported as “inactive”.
`CCCCCOC(C)=O` was tested, and the outcome was “inactive”.
With `c1ccc2ncccc2c1` the outcome was “inactive”.
For `Nc1ccn([C@@H]2O[C@H](CO)[C@@H](O)[C@@H]2O)c(=O)n1`, the outcome was “inactive”.
In the case of `O=C(O)c1cccc(C[C@@H]2COc3ccc(OCc4nc5cc(F)ccc5s4)cc3[C@@H]2O)c1`, the outcome is reported as “inactive”.
With `CC(=O)c1ccccc1` the outcome was “inactive”.
For `CC1(C)C(=O)N(Cl)C(=O)N1Cl`, the outcome was “inactive”.
In the case of `Cc1nc(-c2ccccn2)ncc1C(=O)Nn1cc(C)c2cc(F)ccc21`, the outcome is reported as “inactive”.
`CC(C)CCCCCCOC(=O)C1CCCCC1C(=O)OCCCCCCC(C)C` (stereo not given) was tested, and the outcome was “inactive”.
For `C=CCc1cc(S(=O)(=O)c2ccc(O)c(CC=C)c2)ccc1O`, the AC50 was 7.78 µM (active).
With `C[C@@H](Oc1ccc(CNC(=O)c2cccnc2Oc2ccc3c(c2)OCO3)c(F)c1)C(=O)O` the outcome was “inactive”.
In the case of `OCCNCCO`, the outcome is reported as “inactive”.
In the case of `O=S1(=O)CCCO1`, the outcome is reported as “inactive”.
For `OCC(CO)(CO)CO`, the outcome was “inactive”.
In the case of `CCCC(CCC)C(=O)O`, the outcome is reported as “inactive”.
`O=c1[nH]cnc2c1ncn2[C@H]1CC[C@@H](CO)O1` was tested, and the outcome was “inactive”.
`OCc1c[nH]c2ccccc12` was tested, and the outcome was “inactive”.
With `CCCCCCCCN(C)C` the outcome was “inactive”.
For `FC(F)(F)COC(OCC(F)(F)F)OCC(F)(F)F`, the outcome was “inactive”.
With `CCc1cccc(CC)c1N` the outcome was “inactive”.
With `CCCCCCCCCCCCCCO` the outcome was “inactive”.
For `OC[C@H]1O[C@@H]2O[C@H]3[C@H](O)[C@@H](O)[C@@H](O[C@H]4[C@H](O)[C@@H](O)[C@@H](O[C@H]5[C@H](O)[C@@H](O)[C@@H](O[C@H]6[C@H](O)[C@@H](O)[C@@H](O[C@H]7[C@H](O)[C@@H](O)[C@@H](O[C@H]1[C@H](O)[C@H]2O)O[C@@H]7CO)O[C@@H]6CO)O[C@@H]5CO)O[C@@H]4CO)O[C@@H]3CO`, the outcome was “inactive”.
With `CCCCCCOC(=O)CC(CC(=O)OCCCCCC)(OC(=O)CCC)C(=O)OCCCCCC` the outcome was “inactive”.
`O=C(Cl)C(F)(F)C(F)(F)C(F)(F)C(=O)Cl` was tested, and the outcome was “inactive”.
With `CCOc1ccc2[nH]cc(C(=O)NCc3ccccc3)c(=O)c2n1` the outcome was “inactive”.
`CCn1nc(C)c2c1C(=O)NCC(c1ccc(O)cc1)=N2` was tested, and the outcome was “inactive”.
In the case of `C=CN1CCCC1=O`, the outcome is reported as “inactive”.
In the case of `NC(=O)N(O)[C@@H]1COc2cc(OCc3ccccc3)ccc21`, the outcome is reported as “inactive”.
For `CCN(CC)C(=S)SSC(=S)N(CC)CC`, the AC50 was 7.46 µM (active).
`NCC(F)(F)C(F)(F)C(F)(F)C(F)(F)F` was tested, and the outcome was “inactive”.
With `S=P(N1CC1)(N1CC1)N1CC1` the outcome was “inactive”.
In the case of `FC(F)=C(F)C(F)(F)C(F)(F)C(F)(F)C(F)(F)C(F)(F)C(F)(F)F`, the outcome is reported as “inactive”.
With `OCCC(F)(F)C(F)(F)C(F)(F)C(F)(F)F` the outcome was “inactive”.
In the case of `COS(C)(=O)=O`, the outcome is reported as “inactive”.
`OCc1ccccc1` was tested, and the outcome was “inactive”.
With `NC(N)=O` the outcome was “inactive”.
`CNC(C)=O` was tested, and the outcome was “inactive”.
In the case of `CCCOc1ccc(S(=O)(=O)N2CCN(CC)CC2)cc1-c1nc2c(CC)n(Cc3ccccn3)nc2c(=O)[nH]1`, the outcome is reported as “inactive”.
With `Cc1ncc([C@@H](CCCCCCc2ccc3c(n2)NCCC3)CC(=O)O)cn1` the outcome was “inactive”.
